Several values for one entry are separate records, joined by “and”; a condition that tells them apart may be missing. Equal entries are not always repeated. The campaign covered roughly 5,500 compounds. About 2,000 (36%) were called active. About 18% were inconclusive and are not listed. Rule as the data show it: active = normalized growth mostly below about 0.91 (no sharp cut-off); inconclusive = no clear call, values can overlap the other calls; inactive = mostly above about 0.92. Some of the results follow.
Assay: chemical genetic growth profiling, strain panel (AID 1159580);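 also: tested at 20 µM; growth read once vehicle control cultures reached saturation at 30 °C; 1 = growth at the plate median or of vehicle wells; lower values mean less growth of the strain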
Conditions: S. cerevisiae deletion strains, growth OD

Measured: normalized growth

OC1C(O)C(O)C(O)C(O)C1O (stereo not given)
inactive: locus YAL013W, strain DEP1, stronger effect = lower value 0.998 | locus YAL021C, strain ccr4, stronger effect = lower value 0.996 | locus YAL026C, strain drs2, stronger effect = lower value 1 | locus YAL030W, strain snc1, stronger effect = lower value 0.997 | locus YBL061C, strain skt5, stronger effect = lower value 0.998 | locus YBR009C, strain hhf1, stronger effect = lower value 1.01 | locus YBR021W, strain FUR4, stronger effect = lower value 1.08 | locus YBR023C, strain chs3, stronger effect = lower value 0.997 | locus YBR171W, strain sec66, stronger effect = lower value 1 | locus YBR229C, strain ROT2, stronger effect = lower value 0.957 | locus YBR231C, strain swc5, stronger effect = lower value 0.999 | locus YBR279W, strain paf1, stronger effect = lower value 1 | locus YCL011C, strain gbp2, stronger effect = lower value 1.01 | locus YCL016C, strain dcc1, stronger effect = lower value 1.01 | locus YCL029C, strain bik1, stronger effect = lower value 0.981 | locus YCL061C, strain MRC1, stronger effect = lower value 0.996 | locus YCL069W, strain vba3, stronger effect = lower value 0.999 | locus YCR088W, strain abp1, stronger effect = lower value 1 | locus YDL005C, strain med2, stronger effect = lower value 1 | locus YDL035C, strain GPR1, stronger effect = lower value 1 | locus YDL040C, strain nat1, stronger effect = lower value 1 | locus YDL074C, strain BRE1, stronger effect = lower value 0.962 | locus YDL101C, strain DUN1, stronger effect = lower value 0.989 | locus YDL134C, strain PPH21, stronger effect = lower value 0.99 | locus YDL185W, strain tfp1, stronger effect = lower value 0.966 | locus YDL192W, strain arf1, stronger effect = lower value 0.977 | locus YDR001C, strain nth1, stronger effect = lower value 0.998 | locus YDR069C, strain doa4, stronger effect = lower value 0.999 | locus YDR101C, strain arx1, stronger effect = lower value 0.976 | locus YDR137W, strain rgp1, stronger effect = lower value 1 | locus YDR150W, strain NUM1, stronger effect = lower value 0.99 | locus YDR159W, strain sac3, stronger effect = lower value 0.993 | locus YDR162C, strain NBP2, stronger effect = lower value 0.994 | locus YDR195W, strain ref2 0.984 | locus YDR297W, strain sur2, stronger effect = lower value 1 | locus YDR318W, strain mcm21, stronger effect = lower value 0.992 | locus YDR334W, strain swr1, stronger effect = lower value 0.994 | locus YDR335W, strain msn5, stronger effect = lower value 1 | locus YDR388W, stronger effect = lower value 0.989 | locus YDR392W, strain spt3, stronger effect = lower value 0.999 | locus YDR502C, strain sam2, stronger effect = lower value 0.986 | locus YEL003W, strain gim4, stronger effect = lower value 1.01 | locus YEL037C, strain rad23, stronger effect = lower value 1 | locus YEL061C, strain CIN8 (second series), stronger effect = lower value 1 | locus YEL061C, strain CIN8, stronger effect = lower value 0.983 | locus YER015W, strain faa2, stronger effect = lower value 0.993 | locus YER016W, strain bim1, stronger effect = lower value 0.991 | locus YER110C, stronger effect = lower value 0.982 | locus YER111C, strain swi4, stronger effect = lower value 1 | locus YER155C, strain BEM2 (second series), stronger effect = lower value 1.01 | locus YER155C, strain BEM2, stronger effect = lower value 0.999 | locus YER167W, strain BCK2, stronger effect = lower value 0.995 | locus YFR010W, strain ubp6, stronger effect = lower value 1 | locus YGL078C, strain dbp3, stronger effect = lower value 0.973 | locus YGL086W, strain mad1, stronger effect = lower value 0.979 | locus YGL167C, strain pmr1, stronger effect = lower value 1 | locus YGL173C, strain kem1, stronger effect = lower value 1.01 | locus YGL227W, strain vid30, stronger effect = lower value 1.01 | locus YGL240W, strain doc1, stronger effect = lower value 0.989 | locus YGL248W, strain PDE1, stronger effect = lower value 0.969 | locus YGL253W, strain hxk2, stronger effect = lower value 1 | locus YGR135W, strain pre9, stronger effect = lower value 1.02 | locus YGR252W, strain gcn5, stronger effect = lower value 0.924 | locus YHR013C, strain ard1, stronger effect = lower value 1 | locus YHR027C, strain rpn1, stronger effect = lower value 1 | locus YHR030C, strain SLT2, stronger effect = lower value 0.975 and 1 | locus YHR079C, strain IRE1 (second series), stronger effect = lower value 0.99 | locus YHR079C, strain IRE1, stronger effect = lower value 0.973 | locus YHR094C, strain hxt1, stronger effect = lower value 0.996 | locus YHR129C, strain ARP1, stronger effect = lower value 0.993 | locus YHR142W, strain chs7, stronger effect = lower value 1.01 | locus YHR200W, strain rpn10, stronger effect = lower value 0.971 | locus YIL066C, strain RNR3, stronger effect = lower value 0.979 | locus YIL073C, strain SPO22, stronger effect = lower value 0.994 | locus YIL125W, strain kgd1, stronger effect = lower value 0.98 | locus YIR030C, strain dcg1, stronger effect = lower value 0.995 | locus YJL092W, strain hpr5, stronger effect = lower value 1 | locus YJL095W, strain BCK1 (second series), stronger effect = lower value 1 | locus YJL095W, strain BCK1, stronger effect = lower value 0.991 | locus YJL115W, strain asf1, stronger effect = lower value 1 | locus YJL129C, strain trk1, stronger effect = lower value 1.02 | locus YJL134W, strain LCB3, stronger effect = lower value 0.995 | locus YJL154C, strain vps35, stronger effect = lower value 1 | locus YJL164C, strain tpk1, stronger effect = lower value 0.999 | locus YJL166W, strain qcr8, stronger effect = lower value 1.01 | locus YJL168C, strain set2, stronger effect = lower value 0.998 | locus YJL187C, strain SWE1 (second series), stronger effect = lower value 0.97 | locus YJL187C, strain SWE1, stronger effect = lower value 1.01 | locus YJR043C, strain POL32, stronger effect = lower value 0.995 | locus YJR066W, strain TOR1, stronger effect = lower value 0.956

Reference: PubChem BioAssay AID1159580 (chemical genetic matrix, 2015)
